The source of these data is ChEMBL document CHEMBL4513216, “Probing the Open Global Health Chemical Diversity Library for Multistage-Active Starting Points for Next-Generation Antimalarials” (ACS Infect Dis, 2020).

Molecules are shown by their SMILES. About 8,600 (12%) of roughly 69,000 compounds showed an effect of 50% or more. What follows is part of a selection rich in strong results, with near analogues and random picks from the rest.

The subject of the test is Plasmodium berghei. Briefly: Screen against P. berghei liver stage (PbLuc), transformed with Luciferase, at 10uM. It is filed as functional, HepG2. As to conditions: tested at 10 uM.
On to `CC(C)c1csc(C2CCCN(C(=O)c3ncccn3)C2)n1` (centres undefined), for which the INHIBITION is recorded as 31.9%.

In the case of `Cc1ccc(CN2CCO[C@H]3[C@H](OCc4cccnc4)CC[C@@H]32)o1`, the INHIBITION worked out at 56.4%. For `COCCN1CCC2(CC1)CC(NC(=O)C(C)C)c1ccccc1O2` (centres undefined) the value was 55.5%; for `CNc1cc(C)nc(-c2cc(NCCO)nc3[nH]ccc23)n1`, -28.4%; for `CN(C)CCn1c2c(ccc1=O)CCN(Cc1ccncc1)CC2`, -7.24%.

On to `COCC(=O)N1CCc2nc(-c3cnccn3)nc(O)c2C1`, for which the INHIBITION came out at 47.2%. In the case of `Cc1ccc(N2CC[C@@H]3O[C@@H](COCc4cccnc4)CC[C@@H]32)nn1` it was 4.02%; in that of `CCN(CCO)C[C@@H]1CN(c2nc(C)cc(C)n2)C[C@@H]1CO`, 54.6%; in that of `CCc1ncc2c(n1)CN(C(=O)COC)C2`, -7.35%. Consider `COc1ccc2[nH]cc(C(=O)CNc3nc(C)cs3)c2c1`, for which the INHIBITION is listed as -29.5%.

As for `CC(C)C(=O)N1CC[C@H]2N(C)CC[C@@]2(C(=O)Nc2ccccc2)CC1`, the INHIBITION was 44.8%. In the case of `CN1CC2(CCN(C(=O)c3ccc4nonc4c3)CC2)CC1=O` it was -6.01%; in that of `O=S(=O)(Nc1cnc(N2CCCC2)nc1)c1ccc(OC(F)(F)F)cc1`, 40.1%; in that of `Cc1nc(-c2cccc(C(=O)O)c2)c[nH]1`, -34.8%. In the case of `CC(C)C(=O)NCCCNC(=O)Nc1cc(-c2ccccc2)ns1` it was -89.2%; in that of `CN(Cc1ccco1)[C@@H]1CN(C(=O)C2CCOCC2)C[C@@H]2CCCO[C@@H]21`, 37.1%; in that of `Cc1ccc(C(=O)N2CCn3cnc(COCC4CC4)c3C2)cn1`, 45.2%. With `COc1nccnc1N1CCC(C(=O)O)(n2ccc(C(C)(C)C)n2)CC1`, the INHIBITION is 53.8%. In the case of `Cc1ccn(-c2ccnc(N3CCSCC3)n2)n1` it was 30%. For `Cc1cnn(C2(C(=O)O)CCN(Cc3oc4ccccc4c3C)CC2)c1` the value was -0.613%; for `CC(C)(C)CC(NC(=O)N1CCC(C(N)=O)CC1)C(F)(F)F` (centres undefined), -50.7%; for `CCOC(=O)CN1CCC2(CCCN(CCOc3ccccc3)C2)C1` (centres undefined), 21.1%. For `OC1(CNCCc2nc3c(s2)CCCC3)CCNC1` (centres undefined) the value was -41.6%; for `CCC(C)NC(=O)c1nn(C)c(NC(=O)c2ccccc2OC)c1F` (centres undefined), 19.3%; for `c1ccc(-n2ncc(CNCC3CCCN3c3cccnn3)n2)cc1` (centres undefined), 57.2%. `CC(=O)OC1CN(c2nc3c(C(F)(F)F)cccc3s2)C1`: the INHIBITION is recorded as -107%.

As to `Cc1noc(C)c1CN(C)c1nccc(C(F)(F)F)n1`, the INHIBITION is on record as -25.7%. For `Cn1nccc1CN1CCOC(c2cccc(-c3cncnc3)n2)C1` (centres undefined) the value was 16.55%. For `O=C(O)C1(Cc2ccccc2Cl)CCN(c2ncnc3[nH]ccc23)CC1` the value was 43.3%. For `CCc1ncnc2c1CCN(Cc1ccccn1)CC2` the value was -9.48%; for `Cc1nc(C)n(CC2CCCN(c3ncnc4ccsc34)C2)n1` (centres undefined), 83.1%. With `N#Cc1cccc(N2CCC(CO)(CCCc3ccccc3)CC2)n1`, the INHIBITION is 22%. In the case of `COc1ccc2cc(C3CN(C(=O)CCNC(C)=O)CCO3)ccc2c1` (centres undefined) it was 81.9%. For `Cc1c(Cl)cccc1N1CC(c2nnc(N)s2)CC1=O` (centres undefined) the value was 35.8%; for `COc1cccc(C(=O)NS(=O)(=O)c2cccc(C#N)c2)c1`, 38.8%. In the case of `Cc1cc(CNc2cccc(C(=O)N(C)c3ccccc3)c2)no1`, the INHIBITION turned out to be 45%. As to `Cc1nc(CN(C)C2CCN(Cc3cccc4c3OCCO4)C2)no1` (centres undefined), the INHIBITION is listed as 29.4%. In the case of `CCn1c(C)nnc1CN(C)C1CCN(Cc2cnc(C)cn2)C1` (centres undefined) it was -7.48%; in that of `Cc1cc(C)cc(C(=O)Nc2cccc(CN3CCCC3C(N)=O)c2)c1` (centres undefined), 56%; in that of `Cc1ccc(C)c(S(=O)(=O)NCCC(=O)NCc2ccoc2)c1`, -0.514%. In the case of `CC(C)c1cc(C(=O)NCCN2CCOCC2)nc(N2CCCC2)n1` it was 51.6%; in that of `O=C(c1ccoc1)N1CCC(NCc2cccnc2)CC1`, 10.2%. With `CC(=O)N1CCC2(CC1)COCCN2CCN(C)C`, the INHIBITION is -8.94%. In the case of `Cc1nc(C2CCCN2Cc2nccn2CC(F)(F)F)no1` (centres undefined) it was 21.6%; in that of `CN(Cc1cnn(C)c1)CC(O)c1ccc2c(c1)OCO2` (centres undefined), 46.6%. For `COCCC(C)NCc1ccccc1-n1ccnc1` (centres undefined) the value was 15.2%; for `Cc1ccc(N2C[C@@H]3CN(C(=O)c4ccccc4)CCO[C@@H]3C2)nn1`, 51.2%; for `O=C(CC1CCCC1)N1CC[C@H]2[C@H]1CCN2c1nncs1`, 43.8%.

As to `CCOc1cc(CNc2cc(-c3nc(C)no3)ccn2)ccc1OC`, the INHIBITION was determined as 1.84%. On to `COc1ccc(CN2CCCC(Cn3nc(C)nc3C)C2)cc1F` (centres undefined), for which the INHIBITION is -15.8%.

Take `Cc1ccc(N2CCO[C@H]3CN(Cc4ccoc4)C[C@H]32)nn1`: the INHIBITION is 41.6%. For `Cc1cccc2c1nc1n2[C@@H](CNC(=O)C2CCOCC2)COC1` the value was 43.4%; for `CCNc1nc(C)c(C(=O)N2CCN(c3ncccc3C)CC2)s1`, -11.2%; for `Cc1ccc(OCCC(=O)N2CCOCC2c2ncon2)cc1C` (centres undefined), 21.6%. In the case of `CCN1CC(C(=O)N2CCc3cc(C(N)=O)n(C)c3C2)CC1=O` (centres undefined) it was 32.2%; in that of `CC(CCc1ccc(O)cc1)NC1CCN(S(C)(=O)=O)CC1` (centres undefined), 55.5%; in that of `CC(C)(C)NC(=O)c1cnc2n1CCCC2`, -107%.

For `CC(C)NC(=O)[C@@]12CCO[C@@H]1CCN(Cc1ccc3c(c1)OCO3)C2`, the INHIBITION is 33.5%. In the case of `CN(C)C1COC2(CCN(Cc3ccc4c(c3)OCO4)CC2)C1` (centres undefined) it was -50.4%; in that of `CCOc1ccc(OC2CCCN(c3cnn(C)c3)C2=O)cc1` (centres undefined), 25.8%; in that of `COCCC(=O)N1CC2(CCN(Cc3ccoc3)C2)C1`, 54.6%. For `O=C(O)C1(Oc2ccc(Cl)cc2)CCN(C2CCOCC2)CC1` the value was 24.7%; for `O=C(NCc1cccnc1)Nc1cc(C(F)(F)F)c[nH]c1=O`, -5.77%. For `COc1ccc(Oc2ncccc2NC(=O)N2CC[C@H](O)C2)cc1` the value was 16.3%; for `CN(C)C(=O)COCC1CN(CC2CCOCC2)Cc2ncn(C)c21` (centres undefined), 4.57%.

For `Cc1nc(CN2C(=O)CC3(CCN(C(N)=O)CC3)c3ccccc32)cs1`, the INHIBITION was 36.4%.

Regarding `CN(C)C(=O)COCC1CN(Cc2ccco2)Cc2ncn(C)c21` (centres undefined), the INHIBITION is 39.5%.

Take `CCc1cc(N(C)Cc2nonc2C)nc(N(C)C)n1`: the INHIBITION is listed as 31.7%.

Consider `O=C(CS(=O)(=O)Cc1csc(-c2ccc(F)cc2)n1)NCC1CC1`, for which the INHIBITION came out at 0.991%. In the case of `COCC1CCN(C(=O)c2cc(O)nc(CC(C)C)c2)CC1` it was 51.1%. Consider `CCOCC1CN(Cc2ccc3c(c2)OCO3)Cc2ncn(C)c21` (centres undefined), for which the INHIBITION worked out at 23.3%. In the case of `OC[C@@H]1CCCN1c1ccc(-c2nc(COc3ccccc3)no2)cn1` it was 25.8%. In the case of `Cc1nn(C)c(C)c1CNC(=O)CCn1ncc2c(Cl)cccc21` it was 49.9%; in that of `O=C(c1ccc(S(=O)(=O)NCC(F)F)cc1)N1C[C@H]2CNC[C@H]2C1`, 69.3%. For `CC(=O)N1CCCC(Cc2cnc(-n3ccnc3)cn2)C1` (centres undefined) the value was -33.4%.

`Nc1nnc(CCCn2nnc(-c3ccccc3F)n2)s1`: the INHIBITION is listed as 44.7%. For `Cc1cc(C(=O)NCCN2CCCC(C)C2)nn1C(C)(C)C` (centres undefined) the value was -5.26%; for `O=S(=O)(Cc1ccc(F)cc1)NCCc1nnc2n1CCC2`, 30.5%; for `COc1cccc(N2CCN(Cc3nccn3C(C)C)CC2=O)c1`, 59.5%. For `CS(=O)(=O)NC1CCN(C(=O)NCc2cccnc2)CC1` the value was 59%; for `CCC(=O)N1C[C@@H]2CCN(c3cnccn3)C[C@@H]2C1`, -18.4%; for `CC(=O)Nc1cccc(C(=O)N2CCc3c(nc(N(C)C)[nH]c3=O)C2)c1`, 41.5%. In the case of `COCCN1CC(C(=O)N(C)Cc2csc(C)n2)CC1=O` (centres undefined) it was 57.8%; in that of `O=C(CNC(=O)c1ccc2c(c1)CCC2)NCCNc1ncccn1`, -24.3%.

For the compound `NC(=O)c1cn[nH]c1C1CCCN1C(=O)c1ccccc1` (centres undefined), the INHIBITION was 6.26%. For `Cc1ccncc1C(=O)N1C[C@H]2CN(CC3CCC3)C[C@@]2(C(=O)O)C1` the value was 42.3%. In the case of `CC(=O)N1N=C(c2cccs2)OC1C(=O)Nc1ccc(C(C)C)cc1` (centres undefined) it was 6.55%; in that of `CCn1ccnc1CN(C)c1cc(C2CCCNC2)nc(C)n1` (centres undefined), 4.41%; in that of `COCc1cc(N2CCOCC2)n2nccc2n1`, -11.9%. In the case of `Cc1ccc(-c2nc(CC(=O)NCC3CCOC3)cs2)o1` (centres undefined) it was 71.2%; in that of `c1ccc(CNc2nc(N3CCOCC3)nc3nccnc23)cc1`, 30.7%. Turning to `CCN1CCC2(CN(C(=O)N(C)C)CC23CCNCC3)C1=O` (centres undefined), the INHIBITION is -3.58%. As to `CN1CC(=O)N(c2cnn(C)c2)CC12CCN(Cc1cccs1)C2` (centres undefined), the INHIBITION was determined as 7.31%. Turning to `Cc1nc(CN2CCCn3c(nc(Cn4cncn4)cc3=O)C2)cs1`, the INHIBITION was determined as 51.2%.

As to `Cc1ncc(C)c(N2Cc3cnn(Cc4ccc(F)cc4)c3C2)n1`, the INHIBITION is listed as 32.5%.

On to `NC(=O)CN1CCOCC(Cc2ccccc2Cl)C1` (centres undefined), for which the INHIBITION is reported as 11.1%. In the case of `CC(C)C1CN(S(=O)(=O)N2CCCC2)CCCN1Cc1ccc(F)cc1` (centres undefined) it was 65.3%.

`COc1ccccc1C(=O)N1CC(=O)N(Cc2ccco2)CC(O)C1` (centres undefined): the INHIBITION is 26.8%.

Turning to `CC(C)(C)c1nc(CN(Cc2ccccc2F)C2CCCCC2)no1`, the INHIBITION was determined as 35.3%. For `Cc1cccnc1NCCNc1cc(C(C)C)nc2ccnn12` the value was 43.9%; for `CN(C)c1cc(CNC(=O)Nc2nncs2)ccn1`, -2.19%; for `Cn1ccnc1CN1CCC(Cc2ccccn2)CC1`, 38.2%. In the case of `COc1cccc(C(=O)N2CCN(CC(O)c3ccccc3)CC2)c1` (centres undefined), the INHIBITION is 32.2%.

Take `O=S1(=O)NC(c2ccnc(N3CCCC3)n2)=Nc2ccccc21`: the INHIBITION stood at 33.2%.
